# BAZ2B inh = BAZ2B (human) inhibition; AlphaScreen BAZ2B-H3K14Ac peptide displacement; Potency, µM (titrated, usually from 114 µM), for inactives: at the top dose activity change, negative = inhibition, hits mostly inhibitors; actives 4.4% (n = 360,000); further: on the % scale 0 is the no-effect control and ±100 the full control effect; nearly all actives have a fitted effect of over 60% in size
#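 Compounds, titrated to a top concentration of 110 uM, were incubated 30 min at room temperature with preformed BAZ2B/acetyl-K14 H3 peptide complex (50 nM each). Proximity signal was measured by AlphaScreen after 20 min with beads.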
# JMJD2A Tudor inh = blocks the human JMJD2A Tudor domain. actives 4.4% (n = 390,000). Potency, µM (doses to about 114 µM), for the others: at the highest dose activity change, negative = inhibition, hits mostly inhibitors. AlphaScreen JMJD2A-Tudor / H3K4me3 peptide binding. AID 504339. O75164; further: on the % scale 0 is the no-effect control and ±100 the full control effect; nearly all actives have a fitted effect of over 50% in size
# GLS inhibitor = glutaminase GLS (human) inhibition | O94925 | GLS enzymatic activity, qHTS titration | Potency, µM (top dose mostly 45.5 µM), for the others: at the highest dose activity change, negative = inhibition, usual class: inhibitors | actives 0.21% (n = 410,000) | AID 624170; further: on the % scale 0 is the no-effect control and ±100 the full control effect
#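 Enzyme dispensed in phosphate buffer (45 mM, pH 8.2, 0.02% Tween-20), compounds pinned in, then 1 mM L-glutamine solution and the glutamate oxidase–HRP–Amplex Red mix added; fluorescence read immediately and again after 30 min at room temperature.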
# G9a inh = G9a (human) methyltransferase inhibition; actives 8.8% (n = 350,000); Potency, µM (highest dose often 102 µM), inactives show at the top dose activity, negative = inhibition, usual class: inhibitors; G9a H3K9 monomethylation, AlphaScreen, 2 h; Q96KQ7; further: on the % scale 0 is the no-effect control and ±100 the full control effect; nearly all actives have a fitted effect of over 75% in size
# Target sequence (Q96KQ7 913-1193 limits assumed): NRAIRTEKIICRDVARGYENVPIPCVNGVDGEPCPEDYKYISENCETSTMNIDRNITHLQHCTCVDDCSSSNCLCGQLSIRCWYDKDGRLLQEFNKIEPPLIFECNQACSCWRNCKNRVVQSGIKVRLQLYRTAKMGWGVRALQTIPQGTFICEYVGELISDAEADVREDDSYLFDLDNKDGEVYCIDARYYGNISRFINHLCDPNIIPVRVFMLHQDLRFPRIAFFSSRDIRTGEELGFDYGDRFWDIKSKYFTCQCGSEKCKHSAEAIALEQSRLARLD
#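 G9a (20 nM) was preincubated 15 min with compound, then reacted 2 h at room temperature with 500 nM biotin-H3K9 peptide and 20 µM SAM. Monomethyl-H3K9 detected by AlphaScreen using anti-H3K9me1 antibody.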
# HP1b binding inh = inhibitors of HP1-beta chromodomain binding to methylated histone tails; P83916; AlphaScreen HP1-beta / biotin-H3K9me3 peptide binding; Potency, µM (highest dose often 114 µM), inactives show top-dose activity change, negative = inhibition, actives largely listed as inhibitors; actives 0.56% (n = 390,000); AID 540317; further: nearly all actives have a fitted effect of over 70% in size
# Target sequence (P83916 whole entry, looked up): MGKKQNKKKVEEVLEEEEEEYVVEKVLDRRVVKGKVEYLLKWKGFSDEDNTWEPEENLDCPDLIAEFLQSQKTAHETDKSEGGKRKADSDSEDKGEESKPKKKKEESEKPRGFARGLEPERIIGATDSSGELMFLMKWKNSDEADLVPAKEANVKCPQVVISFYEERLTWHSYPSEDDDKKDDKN
#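 AlphaScreen: HP1-beta (50 nM) preformed 30 min with biotin-H3(1-18)K9me3 peptide (50 nM) in PBS pH 7.4, 0.01% Tween-20. Compound added for 30 min at RT, then streptavidin donor/nickel chelate acceptor beads (10 ug/mL) for 30 min.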
# The depositor's hits bear a star; ? = inconclusive; nt = not tested or not shown; [ ] = dose if it differs, or a comment. Sampled rows, rich in hits. Any-hit rate of the full collection: about 10%. The call rests on the fitted dose curve; in most records, active means well fitted curve in the direction sought with a large enough effect; inconclusive means small, poorly fitted or top-dose-only effect, or another doubt; inactive means no such curve, though single readings can be large; an effect the other way counts as inactive or inconclusive. Potency means the concentration at half of the fitted maximal effect.
SMILES,BAZ2B inh,JMJD2A Tudor inh,GLS inhibitor,G9a inh,HP1b binding inh
O=C(Nc1ccc(Cl)c(Cl)c1)c1ccc(Cl)c(Cl)c1,-13%,-9%,-2%,20%,31%
CC(=O)c1ccc(S(=O)(=O)N2CCN(C(=O)C3CCCC3)CC2)cc1,1%,-6%,-10%,-7%,21%
CC1(C)CC(=O)C2=C(C1)OC(N)=C(C#N)C2C#Cc1ccccc1 (centres undefined),?,-25%,22%,14µM*,42%
COc1ccc(CN2CCN(c3ccc(F)cc3)CC2)c(OC)c1OC,-34%,-31%,20%,-3%[59 µM],1%
CC(=O)Nc1nnc(SCC(=O)NC(C)(C)C)s1,-2%,-5%,11%,?,36%
CC(=NNC(=S)N1CCCCCC1)c1cccc2cccnc12,nt,20µM*,59%,nt,50µM*
CC1=C(C#N)C(=O)NC(=O)/C1=C/c1ccc(-c2ccc(S(N)(=O)=O)cc2)o1,45µM*,71µM*,15%,8.9µM*,?
COc1ccc(OCC(=O)Nc2cc(-c3nn4c(C)nnc4s3)ccc2C)cc1,5%,-11%,2%,16%,44%
COC(=O)c1ccc(NC(=O)C2CCN(C(=O)c3cc(OC)c(OC)c(OC)c3)CC2)cc1,-31%,45µM*,0%,10µM*,12%
Cc1cccc(-c2cc3nc4c(c(NCc5ccco5)n3n2)CCCC4)c1,-7%,79µM*,5%,0%[59 µM],-13%
O=C1CCCN1CCC1CCN(C2CC(=O)N(Cc3ccc(N4CCCC4=O)cc3)C2=O)CC1 (centres undefined),-5%,-5%,-6%,?,38%
CCN(c1ccccc1)c1nc(=O)c2cccnc2s1,-14%,-1%,-2%,35µM*,21%
OCCN1CCN(CC(O)COC(c2ccc(F)cc2)c2ccc(F)cc2)CC1 (centres undefined),40µM*,7.1µM*,0%,-14%,?
COc1ccc(C2NCCc3c2[nH]c2ccccc32)cc1COc1ccc(F)cc1 (centres undefined),35µM*,40µM*,16%,?,?
O=C(N/N=C/c1ccc(O)c(O)c1)c1cc(-c2ccccc2)nc2ccccc12,?,?,13µM*,45µM*,-29%
CCOC(=O)C(CC)Sc1cc(C)nc2ccc(OC)cc12 (centres undefined),-6%,11%,-9%,20%,45%
O=C(/C(=C/O)N=Nc1ccccc1)c1ccco1,?,?,61%,-49%,?
COc1ccc(-c2coc3c(OC)c(OC)cc(OC)c3c2=O)cc1,nt,nt,nt,-14%[2.33 µM],nt
COc1ccc(Cl)cc1NC(=O)CN(C)C(=O)c1ccc(N2CCCCC2)c([N+](=O)[O-])c1,?,?,-3%,7.9µM*,?
CC(Sc1cnc2ccccc2n1)C(=O)O (centres undefined),0%,2%,0%,?,36%
Cc1cc(C)nc(SCCCNCc2ccccc2)n1,-38%,-15%,2%,50µM*,28%
CCOCCCNS(=O)(=O)c1ccc(NC(=O)c2ccc([N+](=O)[O-])cc2Cl)cc1,-2%,-17%,2%,18%[59 µM],14%
CC1=CC(C)C(C[N+]2(C)CCCCC2)C(C)C1 (centres undefined),?,-1%,1%,25µM*,-4%
COc1ccc(/C=C2\SC(=O)N(CCC(=O)Nc3ccccc3)C2=O)cc1OC,4%,-10%,2%,?,20%
Cc1ccc(C(C)C)c(OCC(=O)Nc2c(C(=O)c3ccccc3)oc3ccccc23)c1,3%,19%,2%,-9%[59 µM],80%
SMILES,BAZ2B inh,JMJD2A Tudor inh,GLS inhibitor,G9a inh,HP1b binding inh
COc1ccc(CCn2c(C)c(C(C)=O)c(C(C)=O)c2C)cc1OC,-15%,-8%,5%,-4%,-6%
c1ccc(CN2CCN(CCOCCOc3cccc4ccccc34)CC2)cc1,22µM*,1.8µM*,-6%,nt,20µM*
COc1ccccc1C1CC(=O)N(c2cccc(C(F)(F)F)c2)C2=C1C(=O)OC2 (centres undefined),-11%,-13%,8%,0%[59 µM],20%
Cc1occc(=O)c1O,?,25µM*,16%,?,23%
Cc1ccc(C(=O)N2c3ccc(F)cc3CCC2C)o1 (centres undefined),2%,-12%,14%,-8%[59 µM],34%
Cc1cc(Cl)c(OCCCn2ccnc2)c(Br)c1,50µM*,22µM*,3%,?,?
COc1ccc(N2CCN(C(=O)COC(=O)c3cccc(S(=O)(=O)Nc4cccc(C)c4)c3)CC2)cc1,-36%,?,23%,10µM*,-25%
Cc1c(Cc2ccccc2)c(=O)oc2cc(OCC(=O)NCC3CCC(C(=O)O)CC3)ccc12 (centres undefined),8%[57.1 µM],-27%,-6%,nt,22%
O=c1nc(Nc2cccc(Cl)c2)oc2cc(Cl)oc(=O)c12,?,-22%,-2%,50µM*,33%
CC(=O)c1c(C)n(-c2cccc(Cl)c2)c2ccc(O)cc12,0%,-20%,-4%,35µM*,8%
CNC(=O)c1sccc1SCc1ccc(Cl)cc1Cl,7%,-4%,-7%,9%,74%
O=C(CCn1cnc2ccccc2c1=O)Nc1nc2c(s1)CCCC2,-2%,-3%,10%,8%[12.7 µM],26%
COc1cccc(/C=N/Nc2nnc(C)n2N)c1OCc1ccccc1Cl,16%,-30%,14%,22µM*,8%
CCOc1cc(CN2CCN(c3ccc(C(C)=O)cc3)CC2)ccc1OC,56µM*,1.4µM*,4%,32µM*,?
O=C(O)c1cc(-c2ccc(/C=C3/SC(=S)N(Cc4ccccc4)C3=O)o2)ccc1Cl,?,56µM*,0%,13µM*,?
Cc1cc(OCC(=O)Nc2ccc(S(=O)(=O)N3CCN(C)CC3)cc2)cc(C)c1Cl,50µM*,50µM*,3%,?,-17%
Cc1ccc(-c2csc(N3CCC[C@@H]3C(=O)NCCn3c(C(F)(F)F)nc4ccccc43)n2)cc1,?,?,4%,?,-14%
O=C(COc1ccccc1)NNC1=NS(=O)(=O)c2ccccc21,nt,-11%,5%,45µM*,37%
COc1ccc(NC(=O)CSc2nnc(Cc3cccn3C)n2-c2ccc(OC)cc2)cc1,50µM*,-20%,3%,45µM*,18%
CC(=O)Nc1ccc(S(=O)(=O)Nc2ccc3c(c2)OCO3)cc1,-4%,-6%,16%,9%,16%
O=C(C1CCCN(c2nnc(-n3cccc3)s2)C1)N1CCN(c2ccccc2)CC1 (centres undefined),?,?,-27%,50µM*,-3%
Cc1ccc(OCC(=O)Nc2ccc([N+](=O)[O-])cc2)cc1,-3%,-8%,2%,-3%,33%
CC(C)CCCCCCNC(=S)Nc1ccc(S(=O)(=O)N2CCOCC2)cc1,0%,-31%,3%,0.89µM*,-3%
Cc1c(NC(=O)C(=O)/C=C(\O)c2ccc(Br)cc2)c(=O)n(-c2ccccc2)n1C,?,25µM*,20%,?,-17%
Cc1cccc(OCC(=O)Nc2cc(S(=O)(=O)N3CCCCC3)ccc2N2CCN(C)CC2)c1,nt,-27%,-5%,-19%,4%[57 µM]
Cc1ccccc1N(CC(=O)NCc1ccc2c(c1)OCO2)C(=O)C1CSC(=O)C1 (centres undefined),3%,3%,5%,-1%,24%
Cc1ccc(S(=O)(=O)NC(=O)c2cc(C)n(-c3ccc(N(C)C)cc3)c2C)cc1,-35%,-32%,26%,45µM*,-2%

# Screening results (PubChem BioAssay)
